Results taken from the supplement of paper PMC3414501.
Where a name gives a salt, the structure may show the parent alone.

Legend:
[1] = tested on: S. cerevisiae SK1 pCDA2-eGFP (USY613), sporulating; assay: CDA2-GFP sporulation assay sensitivity score (z-score vs DMSO controls); higher = stronger inhibition of sporulation, active = hit call of the paper;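 further: active if sensitivity score above 5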
[2] = tested on: S. cerevisiae AD1-9 (efflux-pump deficient), vegetative growth in YPD; assay: growth sensitivity score (doubling time z-score vs DMSO controls); higher = slower growth, strongly negative scores also mark growth inhibition (complete suppression), active = hit call of the paper
Summary of the method: (§1)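 Yeast (Saccharomyces cerevisiae BY4741 and AD1-9) was grown in rich medium in microtiter plates from a starting OD600 of 0.065, with optical density read every 15 min over 24 hours. The growth sensitivity score was the difference between compound and solvent-only means, divided by the solvent-only standard deviation. Every experiment had eight solvent-only wells.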

[3] = tested on: S. cerevisiae BY4741 (wild-type), vegetative growth in YPD; assay: as above
Summary of the method: as §1

[4] = stock concentration (mM, diluted 1:100): 10
[5] = stock concentration (mM, diluted 1:100): 9.7
[6] = stock concentration (mM, diluted 1:100): 10.1
[7] = stock concentration (mM, diluted 1:100): 8.6
[8] = stock concentration (mM, diluted 1:100): 9
[9] = stock concentration (mM, diluted 1:100): 11.3
[10] = stock concentration (mM, diluted 1:100): 8.7
[11] = stock concentration (mM, diluted 1:100): 8.2

C[N+]1(C)CCN(c2ccccc2)CC1 [Dimethylphenylpiperazinium Iodide]
CDA2-GFP sporulation assay sensitivity score [1, 4]: -0.6 (inactive)
growth sensitivity score [2, 4]: -0.59 (inactive)
growth sensitivity score [3, 4]: -0.67 (inactive)

CN1C(=O)CN=C(c2ccccc2)c2cc(Cl)ccc21 [Diazepam]
CDA2-GFP sporulation assay sensitivity score [1, 4]: 4.97 (inactive)
growth sensitivity score [2, 4]: 5.55 (active)
growth sensitivity score [3, 4]: 2.97 (active)

CCN(CC)CCOC(=O)C(O)(c1ccccc1)c1ccccc1 [Benactyzine hydrochloride]
CDA2-GFP sporulation assay sensitivity score [1, 4]: 0.09 (inactive)
growth sensitivity score [2, 4]: -0.44 (inactive)
growth sensitivity score [3, 4]: -0.83 (inactive)

CN1C(=O)CN=C(c2ccccc2)c2cc([N+](=O)[O-])ccc21 [Nimetazepam]
CDA2-GFP sporulation assay sensitivity score [1, 4]: -0.53 (inactive)
growth sensitivity score [2, 4]: 0.79 (inactive)
growth sensitivity score [3, 4]: -0.45 (inactive)

CN=C1CN(O)C(c2ccccc2)=c2cc(Cl)ccc2=N1 [Chlordiazepoxide]
CDA2-GFP sporulation assay sensitivity score [1, 4]: 1.73 (inactive)
growth sensitivity score [2, 4]: 0.94 (inactive)
growth sensitivity score [3, 4]: 1.44 (inactive)

CC(O)(CS(=O)(=O)c1ccc(F)cc1)C(=O)Nc1ccc(C#N)c(C(F)(F)F)c1 (centres undefined) [Bicalutamide]
CDA2-GFP sporulation assay sensitivity score [1, 4]: 0.41 (inactive)
growth sensitivity score [3, 4]: 0.66 (inactive)

CN1CCC(c2ccc(F)cc2)C(COc2ccc3c(c2)OCO3)C1 (centres undefined) [Methyl paroxetine]
CDA2-GFP sporulation assay sensitivity score [1, 5]: 0.37 (inactive)
growth sensitivity score [2, 5]: 35 (active)
growth sensitivity score [3, 5]: 2.48 (active)

CC[C@@H](C(N)=O)N1CCCC1=O [Levetiracetam]
CDA2-GFP sporulation assay sensitivity score [1, 6]: 1.7 (inactive)
growth sensitivity score [2, 6]: -2.51
growth sensitivity score [3, 6]: -1.26 (inactive)

CCOC(=O)C1(c2ccccc2)CCN(CCC(C#N)(c2ccccc2)c2ccccc2)CC1 [Diphenoxylate]
CDA2-GFP sporulation assay sensitivity score [1, 7]: 1.47 (inactive)
growth sensitivity score [2, 7]: 5.75 (active)
growth sensitivity score [3, 7]: -0.94 (inactive)

Cc1ncc2n1-c1ccc(Cl)cc1C(c1ccccc1F)=NC2 [Midazolam hydrochloride]
CDA2-GFP sporulation assay sensitivity score [1, 8]: 6.54 (active)
growth sensitivity score [2, 8]: 12.1 (active)
growth sensitivity score [3, 8]: 0.95 (inactive)

CC[C@@H]1C=CC=CC[C@H](C)[C@@H](O)[C@@H](C)C(=O)[C@H](C)[C@@H](O)[C@H](C)C(=O)[C@H](C)[C@@H](O)[C@H](C)C=CC(=O)O[C@H]2[C@@H](C)[C@@H](CC1)O[C@@]1(CC[C@@H](C)[C@@H](C[C@H](C)O)O1)[C@@H]2C [Oligomycin c]
CDA2-GFP sporulation assay sensitivity score [1, 4]: -1.43 (inactive)
growth sensitivity score [2, 4]: 0.66 (inactive)
growth sensitivity score [3, 4]: 1.53 (inactive)

C[C@]12C/C(=C/O)C(=O)C[C@@H]1CC[C@@H]1[C@@H]2CC[C@@]2(C)[C@H]1CC[C@]2(C)O [Oxymetholone]
CDA2-GFP sporulation assay sensitivity score [1, 6]: 1.28 (inactive)
growth sensitivity score [3, 6]: 9.13 (active)

Oc1cc2c(cc1O)[C@H]1c3ccccc3CN[C@@H]1CC2
CDA2-GFP sporulation assay sensitivity score [1, 4]: -1.42 (inactive)
growth sensitivity score [2, 4]: 0.66 (inactive)
growth sensitivity score [3, 4]: 0.31 (inactive)

CCCCC/C=C\C/C=C\C/C=C\C/C=C\CCCC(=O)Nc1ccc(O)cc1
CDA2-GFP sporulation assay sensitivity score [1, 4]: -4.74 (inactive)
growth sensitivity score [3, 4]: 2.55 (active)

C[C@]12CC[C@H](O)CC1=CC[C@@H]1[C@@H]2CC[C@@]2(C)[C@H]1CC[C@]2(C)O [Methylandrostenediol]
CDA2-GFP sporulation assay sensitivity score [1, 6]: 0.44 (inactive)
growth sensitivity score [2, 6]: 15.1 (active)
growth sensitivity score [3, 6]: 0.35 (inactive)

c1ccc2c(c1)Nc1ccccc1S2 [Phenothiazine]
CDA2-GFP sporulation assay sensitivity score [1, 4]: 3.38 (inactive)
growth sensitivity score [2, 4]: 11.7 (active)
growth sensitivity score [3, 4]: 5.99 (active)

C[N+]1(CCC(C(N)=O)(c2ccccc2)c2ccccc2)CCCCC1 [Fenpiverinium bromide]
CDA2-GFP sporulation assay sensitivity score [1, 6]: 0.3 (inactive)
growth sensitivity score [2, 6]: -1.25 (inactive)
growth sensitivity score [3, 6]: -1.06 (inactive)

CC(C)CC(N(C)C)C1(c2ccc(Cl)cc2)CCC1 (centres undefined) [Sibutramine]
CDA2-GFP sporulation assay sensitivity score [1, 9]: 3.27 (inactive)
growth sensitivity score [2, 9]: 5.47 (active)
growth sensitivity score [3, 9]: 3.69 (active)

CC[C@]1(O)CC[C@H]2[C@@H]3CCC4=CCCC[C@@H]4[C@H]3CC[C@@]21C [Ethylestrenol]
CDA2-GFP sporulation assay sensitivity score [1, 4]: 8.75 (active)
growth sensitivity score [2, 4]: 93.9 (active)
growth sensitivity score [3, 4]: 2.86 (active)

COc1ccc(CCN)cc1OC [Homoveratrylamine]
CDA2-GFP sporulation assay sensitivity score [1, 4]: -0.12 (inactive)
growth sensitivity score [2, 4]: -1.46 (inactive)
growth sensitivity score [3, 4]: -1.07 (inactive)

CNCC(O)c1ccc(O)cc1 (centres undefined) [Synephrine]
CDA2-GFP sporulation assay sensitivity score [1, 4]: 4.04 (inactive)
growth sensitivity score [2, 4]: 0.18 (inactive)
growth sensitivity score [3, 4]: -1.07 (inactive)

CC(=O)O[C@H]1C[C@@H]2CC[C@@H]3[C@H](CC[C@@]4(C)[C@H]3C[C@H]([N+]3(C)CCCCC3)[C@@H]4OC(C)=O)[C@@]2(C)C[C@@H]1[N+]1(C)CCCCC1 [Pancuronium]
CDA2-GFP sporulation assay sensitivity score [1, 10]: 2.51 (inactive)
growth sensitivity score [2, 10]: -8.57
growth sensitivity score [3, 10]: -0.39 (inactive)

CN1C(=O)COc2c(C(=O)NC3CN4CCC3CC4)cc(Cl)cc21 (centres undefined) [Azasetron]
growth sensitivity score [2, 4]: -0.58 (inactive)
growth sensitivity score [3, 4]: -0.56 (inactive)

c1ccc(Cn2ccnc2)cc1 [1-Benzylimidazole]
CDA2-GFP sporulation assay sensitivity score [1, 4]: 2.48 (inactive)
growth sensitivity score [2, 4]: -1.25 (inactive)
growth sensitivity score [3, 4]: -1.22 (inactive)

C[C@]12CC[C@H](O)CC1=CC[C@@H]1[C@@H]2CC[C@]2(C)C(=O)CC[C@@H]12 [Dehydroepiandrosterone]
CDA2-GFP sporulation assay sensitivity score [1, 4]: 15.7 (active)
growth sensitivity score [2, 4]: 70.9 (active)
growth sensitivity score [3, 4]: 7.64 (active)

COc1ccc2[nH]cc(C3=CCNCC3)c2c1
growth sensitivity score [2, 6]: -2.3
growth sensitivity score [3, 6]: -0.36 (inactive)

CC(C)CC(N(C)C)C1(c2ccc(Cl)cc2)CCC1 (centres undefined) [Sibutramine hydrochloride]
CDA2-GFP sporulation assay sensitivity score [1, 4]: 8.57 (inactive)
growth sensitivity score [2, 4]: 6.62 (active)
growth sensitivity score [3, 4]: 1.85 (inactive)

COc1ccc2c(c1)[C@]13CCCC[C@@H]1[C@H](C2)N(C)CC3 [Dextromethorphan hydrobromide]
CDA2-GFP sporulation assay sensitivity score [1, 11]: 14.1 (active)
growth sensitivity score [2, 11]: -0.05 (inactive)
growth sensitivity score [3, 11]: -0.39 (inactive)
